# Laboratory results taken from PubChem BioAssay (NCATS).
# Records with an inconclusive call do not appear. Calls of active or inactive are those of the source. The call rests on the fitted dose curve; in most records, active means well fitted inhibition curve with a large enough effect; inconclusive means small, poorly fitted or top-dose-only effect; inactive means flat fitted curve, though single readings scatter.
# Target: Calcium and integrin-binding protein 1 (Homo sapiens) (UniProt Q99828)
# Test: Primary qHTS for Identification of Calcium Integrin Binding Protein 1 (CIB1) Competitor (AID 1508620); further: top concentration of the series differs between compounds
# Conditions: CIB1-GST / FITC-alphaIIb peptide fluorescence polarization; series mostly up to 114 µM; activity change, negative = inhibition: at the top concentration
# How it was run: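 Fluorescence polarization competition: GST-tagged CIB1 (1 uM final) preincubated with compound 15 min at room temperature, then FITC-labelled alphaIIb peptide (100 nM final) added. After 15 min at room temperature, polarization read at Ex 480/Em 540.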
# On the % scale 0 is the no-effect control and ±100 the full control effect.
# Sequence of Calcium and integrin-binding protein 1 (Homo sapiens) (Q99828 whole entry, looked up): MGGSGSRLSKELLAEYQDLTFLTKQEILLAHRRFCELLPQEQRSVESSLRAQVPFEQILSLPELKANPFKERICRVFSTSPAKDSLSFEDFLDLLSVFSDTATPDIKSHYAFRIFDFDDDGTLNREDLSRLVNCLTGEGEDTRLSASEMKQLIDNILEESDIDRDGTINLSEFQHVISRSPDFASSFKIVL
row,Structure (SMILES),"activity change, negative = inhibition"
1,CC1(C(=O)Nc2ccc(F)nc2)CCCN1c1nc(Nc2cc(C3CC3)[nH]n2)c2cccn2n1 (stereo not drawn),-0.845% (inactive)
2,Cc1cnc(-c2ccccc2C(C)C)nc1NCc1ccc(-n2ccnn2)cc1,-7.66% (inactive)
3,O=C(O)CCc1nccc2c1[nH]c1ccccc12,-3.9% (inactive)
4,CC(=O)C=C=C1C(C)(C)CC(O)CC1(C)O[C@@H]1O[C@H](CO[C@H]2OC[C@](O)(CO)[C@H]2O)[C@@H](O)[C@H](O)[C@H]1O (stereo partly drawn),-2.56% [at 57.7 µM] (inactive)
5,CN1CCN(C2=Nc3ccccc3Nc3ccc(Cl)cc32)CC1,-6.89% (inactive)
6,C=CC(C)(O)CC/C=C(\C)C(=O)OC1C(O)C(CO)OC(OC(=O)C23CCC(C)(C)CC2C2=CCC4C5(C)CCC(OC6OC(COC7OCC(OC(C)=O)C(O)C7OC7OC(COC(C)=O)C(O)C(O)C7OC(C)=O)C(O)C(O)C6OC6OCC(O)C(O)C6O)C(C)(C)C5CCC4(C)C2(C)C(O)C3O)C1OC1OCC(OC2OCC(O)C(OC3OCC(O)C(O)C3O)C2O)C(O)C1O (stereo not drawn),5.75% [at 12.4 µM] (inactive)
7,CC1OC(=O)C[C@@H]2C(C(=O)O)=CO[C@@H](O[C@H]3O[C@H](CO)[C@@H](O)[C@H](O)[C@H]3O)[C@H]12 (stereo partly drawn),-1.31% [at 57.7 µM] (inactive)
8,COC(=O)C1=CO[C@@H](O[C@@H]2O[C@H](CO)[C@@H](O)[C@H](O)[C@H]2O)[C@H]2[C@@H]1C=C[C@]21C=C([C@H](C)OC(=O)/C=C/c2ccc(O)cc2)C(=O)O1,-4.82% [at 30.2 µM] (inactive)
9,COC(CCc1ccc(O)cc1)CC(=O)CCc1ccc(O)cc1 (stereo not drawn),6.23% [at 57.7 µM] (inactive)
10,COc1ccc(CCN(C)CCCOc2nsc(-c3ccccc3)n2)cc1OC,6.82% (inactive)
11,CCCCCc1ccc(/C=C/C(=O)Nc2cc(Cl)ccc2C(=O)O)cc1,4.99% (inactive)
12,CC(C)(O)/C=C/C(=O)[C@](C)(O)[C@H]1[C@H](O)C[C@@]2(C)[C@@H]3CC=C4[C@@H](C[C@H](O[C@@H]5O[C@H](CO)[C@@H](O)[C@H](O)[C@H]5O)C(=O)C4(C)C)[C@]3(C)C(=O)C[C@]12C,-0.491% [at 30.2 µM] (inactive)
13,O=C(/C=C/c1ccccc1O)O[C@@H]1O[C@H](CO)[C@@H](O)[C@H](O)[C@H]1O,4.83% [at 57.7 µM] (inactive)
14,Cc1ccc(-c2cn3c4c(sc3n2)CCCC4)cc1,5.63% (inactive)
15,C/C=C/C=C/C=C/C(=O)O[C@@H]1C=C2COC(=O)[C@]2(O)[C@@]2(C)CCCC(C)(C)[C@H]12,-5.63% [at 57.7 µM] (inactive)
16,C/C=C(/C)C(=O)OC1C=C2C3C(C)C(C)C(OC(=O)C(C)C(C)O)CC3(C)CCC2(C)C2(C)CC(OC(C)=O)C3C(C)(C)C(O)C(=O)CC3(C)C12 (stereo not drawn),-3.23% [at 30.2 µM] (inactive)
17,CC(=O)C1=C(O)C=C2Oc3c(C(C)=O)c(O)c(C)c(O)c3[C@]2(C)C1=O,1.96% (inactive)
18,COc1cc(O)c2c(c1)C1OC1C[C@H](O)[C@H](O)C(=O)/C=C\C[C@H](C)OC2=O (stereo partly drawn),-6.08% (inactive)
19,CC1=CC2/C=C(\C)CCC(O)C(=O)C(O)CC(=O)C23C(=O)NC(CC(C)C)C3C1C (stereo not drawn),-0.929% [at 57.7 µM] (inactive)

row,Structure (SMILES),"activity change, negative = inhibition"
1,Cn1ccc(NC(=O)c2cc(Oc3ccc(C(=O)N4CCC4)c(F)c3)c3c(c2)OC(C)(C)C3)n1,8.8% (inactive)
2,COc1cc([C@H]2O[C@H](c3cc(OC)c4c(c3)OCO4)[C@H](C)[C@H]2C)cc(OC)c1OC,4.26% [at 57.7 µM] (inactive)
3,C=CC(=O)N1CCCN(c2cc(NCCC(=O)O)nc(-c3ccccn3)n2)CC1,-18.6% (inactive)
4,CC(=O)Nc1nc(C)c(-c2nc(N3CCCC(O)C3)no2)s1 (stereo not drawn),2.87% (inactive)
5,CC(C)(O)c1ccc2c(c1)ncn2-c1cccc(-c2ccccc2C#N)c1,-1.66% (inactive)
6,O=C(Nc1ccnc(NC(=O)C2CC2)c1)c1c(Cl)cccc1Cl,-0.791% (inactive)
7,C=C1CCC2[C@](C)(CCC[C@@]2(C)C=O)[C@H]1CC/C(C)=C/CO (stereo partly drawn),-0.479% (inactive)
8,Cn1ncc(Cl)c1-c1cc(C(=O)N[C@H](CN)Cc2ccc(F)c(F)c2)sc1Cl,-18.7% (inactive)
9,CC(=O)OC[C@]12[C@H](OC(C)=O)[C@H](OC(=O)c3ccccc3)[C@@H]3[C@@H](OC(C)=O)[C@]1(OC3(C)C)[C@H](C)C[C@H](OC(C)=O)[C@@H]2OC(=O)c1ccccc1,2.56% [at 30.2 µM] (inactive)
10,CC1CC(=O)C2=C(C1)C1OC1C1(O)C2C(=O)c2cccc(O)c2C1O (stereo not drawn),-5.78% [at 57.7 µM] (inactive)
11,COC1C(OC(=O)/C=C/C=C/C=C/C=C/C(=O)O)CCC2(CO2)C1C1(C)OC1CC=C(C)C (stereo not drawn),-0.657% [at 57.7 µM] (inactive)
12,C/C(=N\N=C(N)N)c1cc(NC(=O)CCCCCCCCC(=O)Nc2cc(/C(C)=N/N=C(N)N)cc(/C(C)=N/N=C(N)N)c2)cc(/C(C)=N/N=C(N)N)c1,75.8% (inactive)
13,C=C1/C(=C/C=C2\CCC[C@]3(C)[C@@H]([C@H](C)/C=C/[C@H](O)C4CC4)CC[C@@H]23)C[C@@H](O)C[C@@H]1O,0.681% (inactive)
14,CC(O)(C(=O)O)C1CCC2(C)C1CCC1(C)C2CCC2C3(C)CCC(O)C(C)(COC4OC(CO)C(O)C(O)C4O)C3CCC21C (stereo not drawn),-10.8% [at 30.2 µM] (inactive)
15,COc1cc(CCO)ccc1O[C@@H]1O[C@H](CO)[C@@H](O)[C@H](O)[C@H]1O,-6.76% [at 57.7 µM] (inactive)
16,CC(NCCCc1cccc(C(F)(F)F)c1)c1cccc2ccccc12 (stereo not drawn),0.544% [at 57.7 µM] (inactive)
17,COc1c(C(C)C)c(O)c(O)c2c1C(OC)[C@H]1OC(=O)[C@@]23CCCC(C)(C)[C@H]13 (stereo partly drawn),-2.5% [at 57.7 µM] (inactive)
18,Cc1ccc(C)c(-c2cc(C(F)(F)F)nn2-c2ccc(S(N)(=O)=O)cc2)c1,-3.77% (inactive)
19,OC1CCC(Nc2nc(-c3ccccc3)nc3[nH]ccc23)CC1 (stereo not drawn),-3.59% (inactive)
